# Source: PubChem
# EPAC1 ag val: Validation qHTS for agonist of cAMP-regulated guanine nucleotide exchange factor 3 (EPAC1) | Potency, µM, for inactives: max response, positive = active, hits mostly activators | AID 1645883, 2021 | 16,000 tested, 1% active | EPAC1 Rap1b BODIPY-GDP exchange, fluorescence; note: nearly all actives have a fitted effect of over 70% in size
# EPAC2 ant val: Validation qHTS for antagonist of cAMP-regulated guanine nucleotide exchange factor 4 (EPAC2) | EPAC2 Rap1B BODIPY-GDP exchange, fluorescence | Potency, µM (top dose mostly 112 µM), inactives show at the highest dose activity, negative = inhibition, usual class: inhibitors | 16,000 tested, 1.7% active;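 note: 100% = activation by cAMP agonist control; nearly all actives have a fitted effect of over 40% in size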
#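 Fluorescent exchange read-out: 100 nM EPAC2 with 250 nM RAP1B–BODIPY-GDP and 50 uM GDP; BODIPY-GDP release lowers fluorescence. Read at 480/540 nm every 5 min for 30 min at room temperature; normalized to 6.5 mM cAMP.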
# Active calls of the source: *; i = inactive; u = inconclusive; ! = repeats disagree; [ ] = another dose, or the depositor's remark. An excerpt weighted towards active compounds, which were near 2.9% of everything screened. Calls come from the whole dose curve; as a rule, active = well fitted curve in the direction sought with a large enough effect; inconclusive = small, poorly fitted or top-dose-only effect, or another doubt; inactive = no such curve, though single readings can be large; an effect the other way counts as inactive or inconclusive. Unless noted, % is set by controls: 0 for no effect and ±100 for the full control effect; potency is the fitted concentration of half-maximal effect.
SMILES,EPAC1 ag val,EPAC2 ant val
COCCC(=O)NCC1Cc2cc(Cl)cc(-c3ccc4[nH]ccc4c3)c2O1 (centres undefined),-10.0%,-23.0%
Cc1ccc2ccccc2n1,-62.7%,9.6%
COc1cc2c(cc1OC)C(=O)N(C)CC2,-15.8%,-19.0%
COc1ccc(C(=O)N2CCC3(CC2)CN(c2ccncc2)C3)cc1,100µM*,-29.7%
CN1CCCN(C(=O)[C@@H]2C[C@@H](Sc3nc4ccccc4[nH]3)CN2Cc2ccc(OC(F)(F)F)cc2)CC1,-11.1%,-5.1%
O=C(OC[C@H]1O[C@](O)(COC(=O)c2cccnc2)[C@@H](OC(=O)c2cccnc2)[C@@H]1OC(=O)c1cccnc1)c1cccnc1,-15.6%,-1.1%
COc1ccc(-c2nc3cc(C)ccc3cc2CN(C(=O)c2cccs2)C2CC2)cc1OC,23.8%,u
Cc1cc(C(=O)Nc2cccc(-c3nc(CNC(=O)c4sc(C)nc4C)c(C)o3)c2)c(C)o1,22.3%,-3.1%
C[n+]1c2cc(N)ccc2cc2ccc(N)cc21 (tested in a mixture with another compound),25.1µM*,i
Cc1noc(C)c1CC(=O)NCC1Cc2cc(-c3cccc(OC(F)(F)F)c3)ccc2O1 (centres undefined),-12.9%,u
CC(C)C[C@@H](CO)N1CCN(Cc2ccccc2)CCC1=O,-1.8%,u
c1ccc(C(NCc2cccnc2)(c2ccccc2)c2ccccc2)cc1,u,10µM*
CN(Cc1ccco1)c1ncnc2ccc(-c3ccccc3Cl)cc12,u,39.8µM*
C=C(NC(=O)C(=C)NC(=O)c1csc(C2=N[C@@H]3c4csc(n4)[C@H]4NC(=O)c5csc(n5)[C@H]([C@](C)(O)[C@@H](C)O)NC(=O)[C@H]5CSC(=N5)C(=CC)NC(=O)C([C@@H](C)O)NC(=O)c5csc(n5)[C@]3(CC2)NC(=O)[C@H](C)NC(=O)C(=C)NC(=O)[C@H](C)NC(=O)C([C@@H](C)CC)NC2C=Cc3c([C@H](C)O)cc(nc3C2O)C(=O)O[C@@H]4C)n1)C(N)=O (some centres undefined),-16.0%,0.3%[56.6 µM]
COc1ccc(SC[C@H](C)CN2CC[C@H](O)CCC2=O)cc1,19.5%,-5.2%
O=C(O)[C@@H](O)[C@H](O)[C@H](O)[C@@H](O)C(=O)O (tested in a mixture with another compound),5.7%,-10.9%
COc1ccc(C(=O)N2CCC3(CCCN(c4ccncc4)C3)CC2)cc1,5.6%,-25.0%
CCCCN(CCCC)C(=S)[S-].CCCCN(CCCC)C(=S)[S-].[Zn+2],-6.4%,21.2%
O=c1c2ccccc2oc2ccc(Oc3ccccc3)cc12,100µM*,u
CCC1CN(CCNC(=O)c2cn3cc(C)ccc3n2)Cc2cc(OC)ccc2O1 (centres undefined),2.5%,-14.7%
CC(C)[C@H]1COCCS(=O)(=O)N1Cc1ccc(Cl)cc1,-49.1%,u
COc1ccc(-c2c(-c3ccc4c(c3)OCO4)noc2-c2ccsc2)cn1,-4.9%,u
CCCC(=O)O[C@]1(C(=O)COC(=O)CC)[C@@H](C)C[C@H]2[C@@H]3CCC4=CC(=O)C=C[C@]4(C)[C@@]3(F)[C@@H](O)C[C@@]21C,-34.7%,-5.3%
Cc1ccc(C(=O)Nc2cccc(-c3nc(CNC(=O)c4cccc(N(C)C)c4)c(C)o3)c2)s1,13.4%,3.1%
COCCn1c(=O)c(CCc2ccccc2)nc2cnc(Nc3ccccc3)nc21,-21.2%,-11.8%
SMILES,EPAC1 ag val,EPAC2 ant val
COc1cc(C)c(C(=O)Oc2cc(C)c(C(=O)O)c(O)c2C)c(OC)c1C,-128.3%,50.1µM*
CCOC(=O)N1CCN(Cc2ccc3c(c2)CN(C(=O)c2ccc(C#CC(C)(C)O)o2)CCO3)CC1,0.4%,u
COc1cc2c(cc1OC)CN(C(=O)[C@@H]1C[C@H](NCc3cn(C)c4ccccc34)CN1C1Cc3ccccc3C1)CC2,-0.6%,-4.8%
COc1cccc(Cn2c(=O)c(-c3ccc(Cl)cc3)nc3cnc(N4CCNCC4)nc32)c1,u,50.1µM*
c1cncc(OC2CCN(Cc3ccc4c(c3)CN(Cc3ccc5c(c3)OCCO5)CCO4)CC2)c1,7.1%,-15.0%
CCC(C)[C@H]1COCCS(=O)(=O)N1Cc1ccc(Cl)cc1Cl (some centres undefined),-29.6%,28.2µM*
CN(C)c1ccc(/C=C/c2ccnc3c2ccc2c(/C=C/c4ccc(N(C)C)cc4)ccnc23)cc1,-5.3%,u
CCCCCCCCCCCCCCCC(=O)OC[C@@H](O)[C@H]1OC[C@H](O)[C@H]1O,-36.6%,-0.7%
COc1ccccc1C(=O)N[C@@H]1c2ccccc2C2(CCN(Cc3c(O)cccc3OC)CC2)[C@H]1O,-4.9%,-10.3%
COc1ccccc1CNc1nc(-c2cccc(NS(C)(=O)=O)c2)nc2ccccc12,100µM*,-22.3%
CC(NC(=O)c1cc(F)ccc1F)c1nnc2n1CCN(Cc1ccc(-c3ccccc3)cc1)CC2 (centres undefined),0.0%,-17.8%
CN1CCN(c2nc(-c3ccc(N(C)C)cc3)nc3ccccc23)CC1,-7.9%,-3.9%
CO[C@H]1[C@H](NC(=O)c2ccsc2)c2ccccc2C12CCN(Cc1cc3ccccc3o1)CC2,28.7%,-9.5%
Nc1cc(-c2ccncc2)c[nH]c1=O,u,35.5µM*!
COc1cccc(-c2nc3cc4c(cc3cc2CN(C(=O)c2cccs2)C2CC2)CCC4)c1OC,-3.7%,u
Cc1cc(O)c2c(c1)O[C@@]1(C)CC[C@H]3C(C)(C)CCCC34CO[C@@H]2[C@H]41 (some centres undefined),-16.6%,u
Cc1cccc(CNc2nc(-c3cccc(NS(C)(=O)=O)c3)nc3ccccc23)c1,u,-29.4%
CC[C@@H](C(=O)O)[C@@H]1O[C@@H]([C@@H](C)[C@H](O)[C@H](C)C(=O)[C@H](CC)[C@H]2O[C@]3(C=C[C@@H](O)[C@]4(CC[C@@](C)([C@H]5CC[C@](O)(CC)[C@H](C)O5)O4)O3)[C@H](C)C[C@@H]2C)[C@@H](C)C[C@@H]1C,-43.1%,15.8%
CCCC[C@@]1(C2CCCC2)Cc2cc(OCC(=O)O)c(Cl)c(Cl)c2C1=O,-6.3%,14.1µM*
CN(C)c1ccc(/C=C/c2cc(N(C)C)nc3ccccc23)cc1,-14.8%,u
Brc1c(Br)c(Br)c2n[nH]nc2c1Br,-24.7%,39.8µM*
c1ccc(CCNc2nc(-c3ccccc3)cs2)cc1,100µM*,-13.6%
CC(c1ccon1)N(C)C(=O)c1cnn(-c2ncc3c(n2)-c2ccccc2CC3)c1C1CC1 (centres undefined),-4.8%,-37.0%
O=C(Nc1ccc(C(=O)Nc2ccc(C(=O)Nc3ccc(S(=O)(=O)O)c4cc(S(=O)(=O)O)cc(S(=O)(=O)O)c34)cc2)cc1)Nc1ccc(C(=O)Nc2ccc(C(=O)Nc3ccc(S(=O)(=O)O)c4cc(S(=O)(=O)O)cc(S(=O)(=O)O)c34)cc2)cc1,-8.6%,22.4µM*
CC(c1ccc(N(C)C)cc1)c1ccnc2ccccc12 (centres undefined),112µM*,-13.3%
CCCCOc1ccc(CC(=O)NO)cc1,u,-10.0%[56.6 µM]
COc1ccc(C(=O)N2CCC3(CC2)CN(c2cccc(-c4ccccc4)c2)C3)cc1,112µM*,-26.3%
O=C1C=CC(=C(c2ccc(O)cc2)c2ccc(O)cc2)C=C1,100µM*,u
